# Assay results published in PubChem BioAssay AID1210 (NMMLSC, 2008).
# The source made the active and inactive calls.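 How the source made its calls: active means blocks over 70% of labeled estradiol binding at 10 µM, or over a set limit at 100 nM; inactive means the rest.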
# Biological target: Estrogen receptor beta (Homo sapiens) (UniProt Q92731)
# Assay: displacement of fluorescent estrogen from ERbeta – cell-based, Cos7 ERbeta-GFP, flow cytometry, primary screen (AID 1210);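 further: 0% = DMSO vehicle wells and 100% = complete loss of labeled estradiol signal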
# Settings: fluorescent estrogen binding, stronger effect = higher value
# [1] = ligand binding inhibition, at 0.1 µM
# Sequence of Estrogen receptor beta (Homo sapiens) (Q92731 whole entry, looked up): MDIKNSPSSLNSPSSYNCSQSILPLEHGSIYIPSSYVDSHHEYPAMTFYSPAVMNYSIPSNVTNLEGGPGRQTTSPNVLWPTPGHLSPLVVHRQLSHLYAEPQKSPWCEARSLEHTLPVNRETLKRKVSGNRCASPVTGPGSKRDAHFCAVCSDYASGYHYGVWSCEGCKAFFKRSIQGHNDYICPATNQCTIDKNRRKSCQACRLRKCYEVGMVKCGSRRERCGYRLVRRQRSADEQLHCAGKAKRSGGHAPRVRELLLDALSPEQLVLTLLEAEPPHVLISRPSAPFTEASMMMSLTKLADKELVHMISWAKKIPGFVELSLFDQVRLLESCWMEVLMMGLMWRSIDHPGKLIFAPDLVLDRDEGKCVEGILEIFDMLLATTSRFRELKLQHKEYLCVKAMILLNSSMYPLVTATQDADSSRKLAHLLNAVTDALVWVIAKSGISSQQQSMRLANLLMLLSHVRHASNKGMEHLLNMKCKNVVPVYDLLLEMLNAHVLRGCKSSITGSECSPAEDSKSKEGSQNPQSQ
SMILES,inhibition (at 10 µM),inhibition [1]
Cc1ccc(-n2c(SCC(=O)NNC(=S)Nc3ccccc3)nc3ccccc3c2=O)cc1,34% (inactive),4%
Cn1nc([N+](=O)[O-])c2c(-c3nc4ccccc4s3)c(N)n(C3CCCCC3)c2c1=O,18% (inactive),34%
COc1cc(C(Nc2ccccn2)c2ccc3ccc(C)nc3c2O)cc(OC)c1O (stereo not given),0% (inactive),20%
Nc1ccc2nc3n(c(=O)c2c1)CCC3,49% (inactive),9%
COc1cc(C2CC(=O)c3c(ccc4ccccc34)N2)ccc1O (stereo not given),47% (inactive),14%
CCOc1ccccc1N1CSC2=C(C#N)C(c3c(OC)ccc4ccccc34)CC(=O)N2C1 (stereo not given),35% (inactive),28%
Cc1ccccc1NC(=O)CSc1nnc(-c2ccco2)c(-c2ccco2)n1,31% (inactive),27%
Cc1nn(-c2ccc(Cl)cc2)c2sc(C(=O)N3CCN(c4ccccn4)CC3)cc12,50% (inactive),40%
CC(=O)Nc1nonc1-c1nc2ccccc2n1N(C(C)=O)C(C)=O,35% (active),70%
CCCN(CCC)S(=O)(=O)c1ccc(NC(=O)Cc2cccs2)cc1,46% (inactive),20%
COc1ccc(CNC(=O)c2cc(-c3cccs3)on2)cc1,39% (inactive),23%
O=c1c2c([nH]c3ccccc13)C(=C1CCCC1)CC2,42% (inactive),11%
O=S(=O)(Nc1ncnc2sc3c(c12)CCC3)c1ccc2ccccc2c1,12% (inactive),31%
Oc1ccccc1C1=Nc2ccccc2N=C(c2cccs2)C1,19% (inactive),17%
CC12CCC(=O)N1C(C(=O)OCC(=O)Nc1sccc1C#N)CS2 (stereo not given),37% (inactive),47%
C=C(C)CNC(=S)NNC(=O)CCn1c2cc(Cl)ccc2c2ccc(Cl)cc21,18% (inactive),20%
N#CC(C(=O)Nc1ccc(Cl)cc1)=C1Nc2ccccc2N1,59% (inactive),21%
CCn1c(SCC(=O)Nc2cccc(F)c2)nnc1-c1cc2cc(Br)ccc2o1,39% (inactive),12%
C/C(N)=C(/C#N)C(=O)CSc1nnc(Nc2cccc(C)c2C)s1,39% (inactive),7%
CC(=O)Nc1ccc(N=Cc2nc(-c3ccc(C)cc3)oc2O)cc1,68% (inactive),56%

SMILES,inhibition (at 10 µM),inhibition [1]
COc1ccc(C2CC(c3cccs3)=NN2c2ccc(C=O)cc2)cc1 (stereo not given),42% (inactive),29%
CC1(C)Cc2c(sc3c4nnnn4c4nnnn4c23)CO1,23% (inactive),40%
CN1CCC(=NNC(=O)c2cn(-c3ccccc3)nc2-c2ccccc2)CC1,32% (inactive),6%
C=CCn1c(COc2ccccc2F)nnc1SCC(=O)NC(=O)NCc1ccco1,24% (inactive),2%
Oc1ccc(C2=Nn3c(nnc3-c3ccco3)SC2)cc1O,32% (inactive),1%
Cc1cc(C)cc(OCC(=O)Nc2ccc(N3CCCC3)cc2)c1,71% (active),37%
O=C1c2ccccc2NC(c2cccnc2)N1c1ccccc1F (stereo not given),63% (inactive),24%
Cc1ccc(C(=O)Nc2nc(-c3cccnc3)cs2)o1,15% (inactive),43%
O=C(Nc1cccc2cccc(NC(=O)c3ccco3)c12)c1ccco1,24% (inactive),22%
COc1ccc(C2=NN(C(=O)c3cccnc3)C(c3ccccc3)C2)cc1 (stereo not given),41% (inactive),12%
O=C(Cc1cccs1)Nc1nncs1,26% (inactive),16%
COc1ccc(N2Cc3cccc(C(=O)O)c3C2=O)cc1,42% (inactive),32%
Cc1ccc(C(=O)N/N=C/c2ccc([N+](=O)[O-])s2)cc1,38% (inactive),58%
Cc1cccn2c(=O)c3cc(C(=O)O)n(C)c3nc12,60% (inactive),11%
COCCOC(=O)c1[nH]c2c(c1C)C(=O)CC(c1ccco1)C2 (stereo not given),35% (inactive),26%
CCOC(=O)c1cc2c(c(CSc3nc4ccccc4c(=O)n3Cc3ccco3)c1)OCOC2,67% (inactive),4%
COc1ccc(N=Cc2sc(O)c3ccccc23)cc1,47% (inactive),22%
Cc1ccc(S(=O)(=O)Cc2ccc(C(=O)N3CCN(Cc4ccccc4)CC3)o2)cc1,37% (inactive),18%
Nc1ccc(/C=C/C(=O)c2ccco2)cc1,0% (inactive),37%
O=c1cc(-c2ccco2)oc2c1ccc1ccccc12,49% (inactive),22%
